From PubChem BioAssay AID720509 (The Scripps Research Institute Molecular Screening Center, 2013)
Among all 370,000 compounds or so, about 760 (0.21%) were called active. This excerpt belongs to a sample that is enriched for actives. Unmarked numbers belong to inactive results.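 Rule for the calls: active = inhibition above a per-campaign cutoff: mean of compounds within control limits plus 3 SD (cut at about 15% in these data); inactive = the rest.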

target: Fibrinogen beta chain (Homo sapiens) (UniProt P02675); experiment: small molecules displacing Tn6 from DD(E) complex – biochemical, fluorescence polarization, human fibrin, Tn6 probe, primary screen (AID 720509); settings: Fibrin DD(E) TRITC-Tn6 fluorescence polarization displacement; at 8.3 µM; hits give high values;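 note: 0% = median of all compound wells on the plate and 100% = blocking peptide control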
Sequence (P02675 whole entry, looked up): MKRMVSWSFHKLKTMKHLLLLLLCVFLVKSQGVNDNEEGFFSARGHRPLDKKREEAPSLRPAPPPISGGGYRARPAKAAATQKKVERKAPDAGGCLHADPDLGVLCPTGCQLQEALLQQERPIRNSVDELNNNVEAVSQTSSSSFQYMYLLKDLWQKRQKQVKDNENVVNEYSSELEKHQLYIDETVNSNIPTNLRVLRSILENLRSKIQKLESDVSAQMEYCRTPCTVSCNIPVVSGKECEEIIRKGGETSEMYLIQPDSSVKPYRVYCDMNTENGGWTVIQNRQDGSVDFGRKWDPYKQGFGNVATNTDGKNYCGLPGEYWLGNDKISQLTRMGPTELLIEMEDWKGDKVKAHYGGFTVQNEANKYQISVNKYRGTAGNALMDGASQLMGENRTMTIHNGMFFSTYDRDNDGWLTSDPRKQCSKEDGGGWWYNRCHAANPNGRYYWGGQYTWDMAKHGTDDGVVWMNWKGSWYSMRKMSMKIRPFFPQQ

SMILES | inhibition
O=c1[nH]n(-c2ccc([N+](=O)[O-])cc2)c(=O)c2ccccc12 | 27.3% (active)
Cc1ccccc1OCC(=O)NCC(=O)OCC(=O)c1ccc2ccccc2c1 | -2.48%
Cc1ccc(NC(=O)Cn2sc3ccccc3c2=O)cc1 | 1.72%
O=C(c1c(F)cccc1F)N1CCN(c2ncc(Br)cn2)CC1 | -1.65%
Cc1cccc(NS(=O)(=O)c2cc(Cl)ccc2Cl)n1 | 1.49%
Cn1c(SCC(=O)NC2CCCCC2)nnc1-c1ccc(N)cc1 | 1.64%
N=c1n(Cc2ccc(Cl)cc2)c2ccccc2n1CC(O)c1ccco1 (centres undefined) | 0.26%
COC(=O)C1=C(C)NC(=S)NC1c1ccc(OC)cc1 (centres undefined) | 0.81%
O=C(CCN1C(=O)[C@H]2CC=CC[C@H]2C1=O)NCc1nc(-c2ccccc2)no1 | 1.52%
CCOc1ccc(C(=O)Nc2cc(Cl)ccc2-n2cncn2)cc1OC | 2.72%
CCCCNC(=O)OC1CC2CC1[C@H]1CCCCN1C2=O (some centres undefined) | -8.63%
COc1ccc(CNc2c(CO)cnc3c2cnn3C)cc1 | -2.59%
CC(C)(C)c1cc(=O)n2c(nc3ccccc32)[nH]1 | -1.54%
O=C(NCc1nnc(SCC(=O)N2CCCCCC2)o1)c1ccc(F)cc1 | 4%
CCOC(=O)N1CCN(S(=O)(=O)c2ccc(-n3cnnn3)cc2)CC1 | 7.12%
Cc1oc2nc(SCC(=O)Nc3ccc(S(N)(=O)=O)cc3)nc(NC(=O)c3ccccc3)c2c1C | 24.4% (active)
O=C(Nc1nsc(-c2ccccc2)n1)c1ccncc1 | 1.55%
O=S(=O)(NCC1CN(S(=O)(=O)c2ccc3c(c2)OCCO3)C1)c1c(F)cccc1F | 0.97%
O=C(NNc1cc(Cl)cc(Cl)c1)c1c(F)cccc1Cl | 1.43%
Cc1cc2ccccc2n1CCNC(=O)COc1ccc2ccccc2c1 | 52.5% (active)
CC(=O)N/C(=C\c1ccc(F)cc1)C(=O)NC(Cc1ccccc1)C(=O)O (centres undefined) | 2.99%
N#CC1=C(N)Oc2c(sc3ccccc23)C1c1ccco1 (centres undefined) | 3.91%
CSc1ccccc1OCc1cc(C(=O)N2C[C@H]3CC[C@H]2C3)no1 | 8.52%
Cc1cc(NS(=O)(=O)c2ccc(NC(=O)CSc3nnc(-c4ccc(C(C)(C)C)cc4)n3Cc3ccco3)cc2)nc(C)n1 | 6.53%
